Consider 1 sequence from publication PMC7862700, “An all-to-all approach to the identification of sequence-specific readers for epigenetic DNA modifications on cytosine”.

Holding throughout (experiment): DAPPL (digital affinity profiling via proximity ligation, sequencing); 10 mM Tris-HCl pH 7.5, 50 mM NaCl, 1 mM DTT, 4% glycerol, room temperature, 30 min; GST-TFs on glutathione beads, 16-mer random dsDNA library, 0.1% formaldehyde crosslink after washing; high values mean tight binding
The target in one experiment is T1, FLI1 (Homo sapiens, UniProt Q01543 1-452).
T1 sequence: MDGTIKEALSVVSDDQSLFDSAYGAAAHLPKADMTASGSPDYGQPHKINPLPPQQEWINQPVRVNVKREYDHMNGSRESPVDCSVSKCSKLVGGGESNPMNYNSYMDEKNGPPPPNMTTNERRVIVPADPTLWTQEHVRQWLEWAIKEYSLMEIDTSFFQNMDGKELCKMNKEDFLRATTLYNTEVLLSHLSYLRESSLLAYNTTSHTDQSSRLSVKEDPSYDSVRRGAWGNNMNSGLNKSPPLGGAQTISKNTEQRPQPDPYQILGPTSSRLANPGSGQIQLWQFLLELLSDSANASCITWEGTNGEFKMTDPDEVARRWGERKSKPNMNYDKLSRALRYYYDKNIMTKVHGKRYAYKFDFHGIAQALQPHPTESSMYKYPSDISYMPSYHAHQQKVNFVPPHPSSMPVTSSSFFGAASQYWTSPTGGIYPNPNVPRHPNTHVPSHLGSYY
Conditions: protein: recombinant; tags: N-terminal GST; dsDNA, one strand shown. Summed up: (§1)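 In yeast, human transcription factors were expressed with a GST fusion, then pulled down on glutathione beads and given DNA barcodes. Pooled with a tag-only sample, they were exposed to 200 nmole of a 16-mer random double-stranded DNA library (Tris/NaCl/DTT/glycerol buffer, room temperature, 30 min), washed, crosslinked with 0.1% formaldehyde, proximity-ligated using BsaI/T4 ligase for 1 h at 37 °C, PCR-amplified and read on an Illumina NextSeq500. Each hexamer's frequency of reads for a factor, divided by the matching frequency for the tag-only sample, gives the binding signal.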

The target of a further experiment is T2, ELK1 (Homo sapiens, UniProt P19419 1-428).
T2 sequence: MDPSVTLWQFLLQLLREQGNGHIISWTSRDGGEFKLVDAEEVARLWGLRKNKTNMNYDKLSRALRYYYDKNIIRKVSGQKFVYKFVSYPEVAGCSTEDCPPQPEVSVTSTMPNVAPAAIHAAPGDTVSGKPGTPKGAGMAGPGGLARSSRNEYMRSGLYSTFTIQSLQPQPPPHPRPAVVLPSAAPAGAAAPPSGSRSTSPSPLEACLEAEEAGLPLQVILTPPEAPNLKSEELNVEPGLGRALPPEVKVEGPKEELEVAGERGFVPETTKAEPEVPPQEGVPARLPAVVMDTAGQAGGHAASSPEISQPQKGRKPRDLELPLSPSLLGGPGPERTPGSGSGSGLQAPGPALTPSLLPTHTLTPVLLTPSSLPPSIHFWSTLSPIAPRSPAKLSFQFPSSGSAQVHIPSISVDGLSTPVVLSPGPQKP
Conditions: protein: recombinant; tags: N-terminal GST; dsDNA, one strand shown. In outline: as §1

The target in the next experiment is T3, GABPA (Homo sapiens, UniProt Q06546 1-454).
T3 sequence: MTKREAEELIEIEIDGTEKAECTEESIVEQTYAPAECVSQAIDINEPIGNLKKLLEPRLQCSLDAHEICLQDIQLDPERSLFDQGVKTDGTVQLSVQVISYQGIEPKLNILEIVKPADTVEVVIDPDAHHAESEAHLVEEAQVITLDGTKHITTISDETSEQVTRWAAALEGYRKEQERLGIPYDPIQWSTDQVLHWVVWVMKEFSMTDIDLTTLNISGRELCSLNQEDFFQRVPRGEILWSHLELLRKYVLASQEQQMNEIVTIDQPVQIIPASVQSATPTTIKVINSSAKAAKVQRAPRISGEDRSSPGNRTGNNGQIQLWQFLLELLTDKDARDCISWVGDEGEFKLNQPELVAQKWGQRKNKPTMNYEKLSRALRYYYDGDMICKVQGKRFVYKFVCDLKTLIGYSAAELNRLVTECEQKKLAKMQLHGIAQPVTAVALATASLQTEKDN
The settings on record: protein: recombinant; tags: N-terminal GST; dsDNA, one strand shown. Summed up:
as §1

The next experiment has as its target T4, ERG (Homo sapiens, UniProt P11308 1-479).
T4 sequence: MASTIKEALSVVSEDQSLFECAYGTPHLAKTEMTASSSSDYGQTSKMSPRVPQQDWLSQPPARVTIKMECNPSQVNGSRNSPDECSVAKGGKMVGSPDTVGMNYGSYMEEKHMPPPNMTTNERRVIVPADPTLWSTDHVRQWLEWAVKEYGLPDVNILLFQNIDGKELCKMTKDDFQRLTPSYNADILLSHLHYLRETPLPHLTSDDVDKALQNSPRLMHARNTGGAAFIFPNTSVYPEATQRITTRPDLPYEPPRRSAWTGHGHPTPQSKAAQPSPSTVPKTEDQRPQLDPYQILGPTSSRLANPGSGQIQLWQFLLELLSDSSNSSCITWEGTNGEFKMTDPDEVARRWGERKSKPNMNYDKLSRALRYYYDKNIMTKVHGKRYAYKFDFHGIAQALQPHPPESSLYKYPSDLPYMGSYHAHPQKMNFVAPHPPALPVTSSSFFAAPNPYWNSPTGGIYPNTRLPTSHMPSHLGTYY
The settings on record: protein: recombinant; tags: N-terminal GST; dsDNA, one strand shown. Summed up: as §1

Another experiment has as its target ELF1 (Homo sapiens, UniProt P32519 1-619). Conditions: protein: recombinant; tags: N-terminal GST; dsDNA, one strand shown. In outline: as §1
A further experiment has as its target T5, EHF (Homo sapiens, UniProt Q9NZC4 1-300).
T5 sequence: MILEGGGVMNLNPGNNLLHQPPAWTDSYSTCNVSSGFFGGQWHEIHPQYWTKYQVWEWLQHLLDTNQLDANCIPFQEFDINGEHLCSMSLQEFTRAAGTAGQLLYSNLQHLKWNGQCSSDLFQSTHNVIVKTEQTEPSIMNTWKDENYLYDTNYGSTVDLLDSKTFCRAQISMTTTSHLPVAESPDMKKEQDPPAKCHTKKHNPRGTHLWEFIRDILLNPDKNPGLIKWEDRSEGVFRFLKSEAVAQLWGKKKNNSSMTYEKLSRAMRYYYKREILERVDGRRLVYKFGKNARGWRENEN
The settings on record: protein: recombinant; tags: N-terminal GST; dsDNA, one strand shown. In outline: as §1

For another experiment, the target named is SPI1 (Homo sapiens, UniProt P17947 1-270). The settings on record: protein: recombinant; tags: N-terminal GST; dsDNA, one strand shown. In outline:
as §1

The target in the next experiment is SPIB (Homo sapiens, UniProt Q01892 1-262). Conditions: protein: recombinant; tags: N-terminal GST; dsDNA, one strand shown. In outline: as §1
The target of the next experiment is T6, ELK3 (Homo sapiens, UniProt P41970 1-407).
T6 sequence: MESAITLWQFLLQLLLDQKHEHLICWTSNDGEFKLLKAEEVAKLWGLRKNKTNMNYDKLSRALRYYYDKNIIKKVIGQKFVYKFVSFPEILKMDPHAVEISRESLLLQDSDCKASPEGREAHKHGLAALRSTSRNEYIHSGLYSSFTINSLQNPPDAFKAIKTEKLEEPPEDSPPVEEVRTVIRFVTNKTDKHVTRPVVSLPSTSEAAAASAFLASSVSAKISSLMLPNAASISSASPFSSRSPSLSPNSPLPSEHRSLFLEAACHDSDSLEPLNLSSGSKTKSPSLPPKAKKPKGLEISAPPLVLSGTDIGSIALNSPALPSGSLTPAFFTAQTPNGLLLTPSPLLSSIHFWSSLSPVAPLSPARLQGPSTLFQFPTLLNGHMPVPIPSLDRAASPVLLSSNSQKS
Conditions: protein: recombinant; tags: N-terminal GST; dsDNA, one strand shown. In outline: as §1

In the next experiment the target is T7, FEV (Homo sapiens, UniProt Q99581 1-238).
T7 sequence: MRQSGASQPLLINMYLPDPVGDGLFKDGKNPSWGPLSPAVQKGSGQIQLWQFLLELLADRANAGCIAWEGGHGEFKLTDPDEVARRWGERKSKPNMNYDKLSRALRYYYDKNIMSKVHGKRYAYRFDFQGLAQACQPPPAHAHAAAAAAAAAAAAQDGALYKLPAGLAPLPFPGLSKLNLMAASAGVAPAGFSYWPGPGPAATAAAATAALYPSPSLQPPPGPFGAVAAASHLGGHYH
The settings on record: protein: recombinant; tags: N-terminal GST; dsDNA, one strand shown. Summed up: as §1

The next experiment has as its target ETV5 (Homo sapiens, UniProt P41161 1-510). Conditions: protein: recombinant; tags: N-terminal GST; dsDNA, one strand shown. Summed up: as §1
In a further experiment the target is HSF1 (Homo sapiens, UniProt Q00613 1-529). Conditions: protein: recombinant; tags: N-terminal GST; chain copies: 3; dsDNA, one strand shown. Summed up: as §1
The next experiment deals with T8, SPIC (Homo sapiens, UniProt Q8N5J4 1-248).
T8 sequence: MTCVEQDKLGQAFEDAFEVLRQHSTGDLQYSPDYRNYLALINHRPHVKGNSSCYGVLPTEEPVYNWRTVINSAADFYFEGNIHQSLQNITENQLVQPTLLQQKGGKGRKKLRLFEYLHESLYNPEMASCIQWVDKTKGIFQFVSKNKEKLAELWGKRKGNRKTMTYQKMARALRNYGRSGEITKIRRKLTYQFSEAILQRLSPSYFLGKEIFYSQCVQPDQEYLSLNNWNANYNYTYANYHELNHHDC
The settings on record: protein: recombinant; tags: N-terminal GST; dsDNA, one strand shown. In outline: as §1

The target of a further experiment is ELF4 (Homo sapiens, UniProt Q99607 1-663). Conditions: protein: recombinant; tags: N-terminal GST; dsDNA, one strand shown. Summed up: as §1
A further experiment deals with T9, ELK4 (Homo sapiens, UniProt P28324-2 1-405).
T9 sequence: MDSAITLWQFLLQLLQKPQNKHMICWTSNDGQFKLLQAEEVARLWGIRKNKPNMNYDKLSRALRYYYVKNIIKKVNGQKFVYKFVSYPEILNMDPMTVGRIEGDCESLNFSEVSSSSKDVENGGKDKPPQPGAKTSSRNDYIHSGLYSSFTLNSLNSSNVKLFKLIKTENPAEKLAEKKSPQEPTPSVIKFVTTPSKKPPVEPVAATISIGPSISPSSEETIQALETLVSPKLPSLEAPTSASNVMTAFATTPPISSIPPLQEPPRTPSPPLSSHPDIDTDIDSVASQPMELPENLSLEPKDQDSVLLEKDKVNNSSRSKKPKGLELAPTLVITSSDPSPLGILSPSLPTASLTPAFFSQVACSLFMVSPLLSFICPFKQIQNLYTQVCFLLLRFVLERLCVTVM
Conditions: protein: recombinant; tags: N-terminal GST; dsDNA, one strand shown. In outline:
as §1

The next experiment has as its target T10, ETV2 (Homo sapiens, UniProt O00321 1-342).
T10 sequence: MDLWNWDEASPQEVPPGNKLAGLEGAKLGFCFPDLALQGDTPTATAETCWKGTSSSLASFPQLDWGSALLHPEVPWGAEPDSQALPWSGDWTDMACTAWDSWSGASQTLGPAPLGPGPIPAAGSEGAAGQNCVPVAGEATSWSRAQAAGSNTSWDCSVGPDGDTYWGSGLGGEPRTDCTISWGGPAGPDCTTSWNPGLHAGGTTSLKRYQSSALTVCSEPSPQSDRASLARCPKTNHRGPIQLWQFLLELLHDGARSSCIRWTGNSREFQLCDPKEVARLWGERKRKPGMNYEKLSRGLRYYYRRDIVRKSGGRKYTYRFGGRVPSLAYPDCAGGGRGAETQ
Conditions: protein: recombinant; tags: N-terminal GST; dsDNA, one strand shown. In outline:
as §1

The target in another experiment is T11, ELF3 (Homo sapiens, UniProt P78545 1-371).
T11 sequence: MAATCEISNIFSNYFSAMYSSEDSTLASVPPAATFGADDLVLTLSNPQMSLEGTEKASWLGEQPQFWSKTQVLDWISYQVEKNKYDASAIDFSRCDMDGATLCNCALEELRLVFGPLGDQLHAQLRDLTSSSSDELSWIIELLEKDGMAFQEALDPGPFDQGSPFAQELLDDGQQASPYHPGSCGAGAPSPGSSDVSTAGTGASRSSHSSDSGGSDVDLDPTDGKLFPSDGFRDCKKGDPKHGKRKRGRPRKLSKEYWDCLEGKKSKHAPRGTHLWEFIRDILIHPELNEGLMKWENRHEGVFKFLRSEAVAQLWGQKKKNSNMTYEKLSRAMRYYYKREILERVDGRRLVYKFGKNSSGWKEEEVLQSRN
Conditions: protein: recombinant; tags: N-terminal GST; dsDNA, one strand shown. In outline:
as §1

Another experiment concerns the target CRX (Homo sapiens, UniProt O43186 1-299). Conditions: protein: recombinant; tags: N-terminal GST; dsDNA, one strand shown. In outline: as §1
Another experiment addresses ETV1 (Homo sapiens, UniProt P50549 1-477). The settings on record: protein: recombinant; tags: N-terminal GST; dsDNA, one strand shown. Summed up: as §1

ETV1, sequence (P50549 whole entry): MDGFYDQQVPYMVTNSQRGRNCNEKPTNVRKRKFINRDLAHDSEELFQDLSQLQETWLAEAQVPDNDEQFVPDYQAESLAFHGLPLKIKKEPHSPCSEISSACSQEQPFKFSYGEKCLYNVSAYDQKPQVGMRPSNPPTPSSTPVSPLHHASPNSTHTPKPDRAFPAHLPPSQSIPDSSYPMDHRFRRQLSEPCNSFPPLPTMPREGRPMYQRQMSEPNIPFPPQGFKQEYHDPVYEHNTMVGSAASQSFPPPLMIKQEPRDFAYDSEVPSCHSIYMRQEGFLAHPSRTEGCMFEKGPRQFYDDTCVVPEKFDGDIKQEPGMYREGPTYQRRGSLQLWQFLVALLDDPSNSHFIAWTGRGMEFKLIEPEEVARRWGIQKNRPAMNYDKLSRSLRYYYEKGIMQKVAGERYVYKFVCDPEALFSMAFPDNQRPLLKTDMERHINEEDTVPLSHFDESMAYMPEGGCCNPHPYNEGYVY
SPIB, sequence (Q01892 whole entry): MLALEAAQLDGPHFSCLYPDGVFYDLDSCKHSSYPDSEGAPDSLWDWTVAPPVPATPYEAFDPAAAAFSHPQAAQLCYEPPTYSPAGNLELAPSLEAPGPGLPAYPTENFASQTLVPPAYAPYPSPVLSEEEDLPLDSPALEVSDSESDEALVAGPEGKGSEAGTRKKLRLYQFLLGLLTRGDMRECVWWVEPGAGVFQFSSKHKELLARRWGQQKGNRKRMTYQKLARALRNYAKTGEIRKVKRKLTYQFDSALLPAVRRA
HSF1, sequence (Q00613 whole entry): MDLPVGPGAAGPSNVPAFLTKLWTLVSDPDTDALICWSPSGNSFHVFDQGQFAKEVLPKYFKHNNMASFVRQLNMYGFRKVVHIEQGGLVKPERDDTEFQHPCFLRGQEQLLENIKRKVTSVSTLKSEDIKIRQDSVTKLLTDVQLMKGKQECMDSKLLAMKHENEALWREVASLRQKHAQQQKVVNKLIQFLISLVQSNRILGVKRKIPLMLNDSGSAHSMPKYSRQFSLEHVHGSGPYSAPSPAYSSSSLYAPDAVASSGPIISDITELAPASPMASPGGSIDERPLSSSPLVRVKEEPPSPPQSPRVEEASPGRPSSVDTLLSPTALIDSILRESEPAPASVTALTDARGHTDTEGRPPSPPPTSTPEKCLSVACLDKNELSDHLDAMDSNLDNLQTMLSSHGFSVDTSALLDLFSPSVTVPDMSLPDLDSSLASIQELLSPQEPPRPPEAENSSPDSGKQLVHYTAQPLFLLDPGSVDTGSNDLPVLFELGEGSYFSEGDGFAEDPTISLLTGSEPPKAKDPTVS
ELF1, sequence (P32519 whole entry): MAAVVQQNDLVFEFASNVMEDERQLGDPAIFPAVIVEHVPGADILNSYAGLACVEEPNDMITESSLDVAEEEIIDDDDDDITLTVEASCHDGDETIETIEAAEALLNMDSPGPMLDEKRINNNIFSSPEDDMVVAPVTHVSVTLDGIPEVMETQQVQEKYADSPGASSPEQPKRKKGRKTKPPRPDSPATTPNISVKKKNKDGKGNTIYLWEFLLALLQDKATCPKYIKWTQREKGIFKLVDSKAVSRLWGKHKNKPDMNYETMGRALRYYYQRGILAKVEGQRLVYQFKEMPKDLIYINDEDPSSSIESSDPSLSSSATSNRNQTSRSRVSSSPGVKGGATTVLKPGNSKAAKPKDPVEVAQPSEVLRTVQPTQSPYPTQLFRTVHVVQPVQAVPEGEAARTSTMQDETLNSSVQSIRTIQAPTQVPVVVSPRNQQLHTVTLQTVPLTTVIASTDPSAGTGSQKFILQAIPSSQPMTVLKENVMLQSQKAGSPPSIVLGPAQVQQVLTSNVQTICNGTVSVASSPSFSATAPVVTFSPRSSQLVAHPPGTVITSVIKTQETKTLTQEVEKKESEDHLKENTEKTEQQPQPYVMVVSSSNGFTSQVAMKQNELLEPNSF
CRX, sequence (O43186 whole entry): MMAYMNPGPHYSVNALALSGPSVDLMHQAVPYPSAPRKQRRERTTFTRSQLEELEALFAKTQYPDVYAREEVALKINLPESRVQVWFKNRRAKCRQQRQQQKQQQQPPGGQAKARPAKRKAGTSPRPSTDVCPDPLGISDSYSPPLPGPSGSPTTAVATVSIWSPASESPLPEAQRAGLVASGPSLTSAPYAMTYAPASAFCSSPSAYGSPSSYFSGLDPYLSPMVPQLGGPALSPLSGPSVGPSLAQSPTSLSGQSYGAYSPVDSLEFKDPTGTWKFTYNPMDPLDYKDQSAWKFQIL
ELF4, sequence (Q99607 whole entry): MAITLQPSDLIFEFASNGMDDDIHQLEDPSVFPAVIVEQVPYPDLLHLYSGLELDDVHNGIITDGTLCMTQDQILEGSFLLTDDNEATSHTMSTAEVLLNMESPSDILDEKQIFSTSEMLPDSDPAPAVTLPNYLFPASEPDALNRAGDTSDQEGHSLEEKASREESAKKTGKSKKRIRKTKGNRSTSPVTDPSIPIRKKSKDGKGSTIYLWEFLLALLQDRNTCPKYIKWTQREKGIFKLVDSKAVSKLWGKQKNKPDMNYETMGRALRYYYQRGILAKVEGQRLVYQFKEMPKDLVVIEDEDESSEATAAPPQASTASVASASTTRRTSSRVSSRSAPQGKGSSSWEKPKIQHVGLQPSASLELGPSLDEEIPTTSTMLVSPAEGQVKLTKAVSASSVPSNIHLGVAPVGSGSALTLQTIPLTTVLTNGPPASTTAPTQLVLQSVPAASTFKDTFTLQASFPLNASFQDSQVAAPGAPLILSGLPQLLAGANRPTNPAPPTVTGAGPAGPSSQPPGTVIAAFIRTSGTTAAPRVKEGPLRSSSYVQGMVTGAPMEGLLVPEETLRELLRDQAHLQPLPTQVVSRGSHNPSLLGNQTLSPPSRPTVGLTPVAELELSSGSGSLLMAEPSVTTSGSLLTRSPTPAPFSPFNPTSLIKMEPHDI
ETV5, sequence (P41161 whole entry): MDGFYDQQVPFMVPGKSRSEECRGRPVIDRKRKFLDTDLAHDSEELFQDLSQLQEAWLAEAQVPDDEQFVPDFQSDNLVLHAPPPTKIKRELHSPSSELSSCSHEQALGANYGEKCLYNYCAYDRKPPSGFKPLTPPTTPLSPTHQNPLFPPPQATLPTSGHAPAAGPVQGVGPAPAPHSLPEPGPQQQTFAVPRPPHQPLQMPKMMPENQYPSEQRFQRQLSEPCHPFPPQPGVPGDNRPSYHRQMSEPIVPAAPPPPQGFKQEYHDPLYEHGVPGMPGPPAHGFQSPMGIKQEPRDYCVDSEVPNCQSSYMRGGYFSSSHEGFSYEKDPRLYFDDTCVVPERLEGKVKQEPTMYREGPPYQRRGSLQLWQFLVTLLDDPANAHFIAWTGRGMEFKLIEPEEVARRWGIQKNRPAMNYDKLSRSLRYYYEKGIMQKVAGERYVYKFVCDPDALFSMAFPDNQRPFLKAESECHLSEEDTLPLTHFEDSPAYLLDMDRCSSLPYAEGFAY

Consider CTCGCT, for which the binding signal was 1.81 fold enrichment (6-mer frequency, TF over GST control) with FLI1; 1.67 fold enrichment (6-mer frequency, TF over GST control) with ELK1; 1.72 fold enrichment (6-mer frequency, TF over GST control) with GABPA; 1.63 fold enrichment (6-mer frequency, TF over GST control) with ERG; 1.75 fold enrichment (6-mer frequency, TF over GST control) with ELF1; 1.6 fold enrichment (6-mer frequency, TF over GST control) with EHF. Further, the binding signal in the experiment with SPI1 was 1.54 fold enrichment (6-mer frequency, TF over GST control); in the experiment with SPIB it was 1.81 fold enrichment (6-mer frequency, TF over GST control); with ELK3, 1.41 fold enrichment (6-mer frequency, TF over GST control); in the experiment with FEV it was 1.67 fold enrichment (6-mer frequency, TF over GST control); with ETV5, 1.66 fold enrichment (6-mer frequency, TF over GST control); with HSF1, 1.66 fold enrichment (6-mer frequency, TF over GST control). The binding signal with SPIC is 1.76 fold enrichment (6-mer frequency, TF over GST control); with ELF4, 1.56 fold enrichment (6-mer frequency, TF over GST control); in the experiment with ELK4 it was 1.68 fold enrichment (6-mer frequency, TF over GST control); in the experiment with ETV2, 1.52 fold enrichment (6-mer frequency, TF over GST control); in the experiment with ELF3, 1.83 fold enrichment (6-mer frequency, TF over GST control); with CRX, 1.37 fold enrichment (6-mer frequency, TF over GST control). The binding signal with ETV1 was 1.71 fold enrichment (6-mer frequency, TF over GST control).
